# Bioassay records: PubChem, National Center for Advancing Translational Sciences (NCATS)
# NPSR antag – neuropeptide S receptor (human) antagonism, cAMP. Potency, µM (doses to about 38.3 µM), most hits filed as inhibitors. AID 1461. 220,000 compounds, 1% hits. CHO-NPSR cells, cAMP TR-FRET, antagonist mode; also: nearly all actives have a fitted effect of over 50% in size
# HPGD inh – inhibitors of human 15-hydroxyprostaglandin dehydrogenase (HPGD); purified HPGD, NADH fluorescence kinetic, PGE2 substrate; Potency, µM, actives largely listed as inhibitors; 150,000 compounds, 4.3% hits; active = well fitted inhibition curve with a large enough effect, not every such curve was filed as active; inconclusive = small, poorly fitted or top-dose-only effect, or another doubt; inactive = no such curve, though single readings can be large or run the other way
#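 NADH formation kinetics: reaction with 30 uM PGE2 and 1 mM NAD+ (final), 20 nM enzyme, Tris-HCl pH 8 with Tween 20, after 15 min compound preincubation at room temperature. Fluorescence change, last versus first of five reads.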
# IMPase Li inh – cell-permeable IMPase inhibitors with lithium potentiation. CHO-M1 cells, IP1 TR-FRET (IP-One), carbachol + lithium. Potency, µM (titrated, usually from 59.4 µM), actives largely listed as inhibitors. 210,000 compounds, 0.35% hits;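 also: IP1 builds up when IMPase is blocked and the TR-FRET signal falls; nearly all actives have a fitted effect of over 50% in size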
#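 CHO cells stably expressing M1 receptor (2000/well) were cultured 16–30 h, then exposed to compounds with a small lithium addition for 30 min at 37C. IP1 was measured by TR-FRET competition; AC50 from Hill fits.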
# ALDH1A1 block – blocks purified human ALDH1A1 activity; P00352; Purified ALDH1A1, NADH fluorescence, propionaldehyde substrate; Potency, µM (doses to about 75.3 µM), hits mostly inhibitors; 220,000 compounds, 7.3% hits; AID 1030; active = well fitted inhibition curve with a large enough effect, not every such curve was filed as active; inconclusive = small, poorly fitted or top-dose-only effect, or another doubt; inactive = no such curve, though single readings can be large or run the other way
# IMPase cell inh – IMPase inhibition in cells | P97697 | CHO-M1 cells, IP1 accumulation, HTRF TR-FRET ratio | inhibition (IP1 accumulation), % at 46.1 µM | 120,000 tested, under 10 active | AID 901; active = well fitted curve in the direction sought with a large enough effect in the signal ratio, not every such curve was filed as active; inconclusive = small, poorly fitted or top-dose-only effect, or a change in a side signal; inactive = no such curve, though single readings can be large or run the other way; the % refers to the signal ratio;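 also: cells stimulated with carbachol in lithium chloride buffer; higher means more IMPase inhibition seen as more IP1 and lower FRET ratio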
#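 Elevated IP1 in lysates lowers TR-FRET signal (665/620 ratio and 620 channel reported). Cells were CHO-M1, given carbachol (50 uM as added) plus 50mM LiCl, pH 7.4, 30 min, 37C; compounds titrated up to 46 uM; AC50 by Hill equation.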
# ALOX12 inhib – blocks human 12-lipoxygenase activity; 150,000 compounds, 0.12% hits; Potency, µM (top dose mostly 57.1 µM), hits mostly inhibitors; P18054; AID 1452; purified 12-hLO, xylenol orange hydroperoxide absorbance; also: nearly all actives have a fitted effect of over 55% in size
# Target sequence (P18054 whole entry, looked up): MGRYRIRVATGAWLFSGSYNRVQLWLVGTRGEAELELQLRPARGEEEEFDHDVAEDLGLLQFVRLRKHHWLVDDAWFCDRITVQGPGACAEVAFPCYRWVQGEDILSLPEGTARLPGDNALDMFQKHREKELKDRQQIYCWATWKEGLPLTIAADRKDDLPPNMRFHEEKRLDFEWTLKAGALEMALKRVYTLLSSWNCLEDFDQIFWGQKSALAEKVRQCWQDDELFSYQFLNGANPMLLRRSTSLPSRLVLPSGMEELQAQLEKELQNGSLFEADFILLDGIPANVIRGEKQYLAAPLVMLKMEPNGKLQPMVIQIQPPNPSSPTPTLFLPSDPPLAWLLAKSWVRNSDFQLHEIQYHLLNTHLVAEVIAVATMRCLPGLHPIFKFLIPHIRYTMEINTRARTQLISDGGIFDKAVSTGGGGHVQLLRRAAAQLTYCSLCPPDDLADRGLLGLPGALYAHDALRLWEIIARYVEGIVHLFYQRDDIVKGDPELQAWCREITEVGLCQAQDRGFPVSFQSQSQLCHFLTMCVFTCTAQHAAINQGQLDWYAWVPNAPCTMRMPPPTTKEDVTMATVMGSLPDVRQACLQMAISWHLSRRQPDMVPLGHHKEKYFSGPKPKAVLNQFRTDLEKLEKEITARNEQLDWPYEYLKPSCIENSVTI
#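 Xylenol orange chromogenic assay: hydroperoxide from 12hLO oxidises Fe(II), giving red-shifted Fe(III)-XO absorbance. Conditions: 150 nM enzyme, 40 uM arachidonic acid, 25 mM Hepes pH 7.0, 0.01% Triton X-100, 30 min, room temperature.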
# Numbers stand for hits; 0 = inactive; ? = inconclusive; - = no result shown; ! = a repeat was not active; [ ] = another dose, or the depositor's remark. Only some compounds are listed: those with a hit (about 8.9% of all), similar ones and a draw of the others. Unless noted, calls follow the shape of the dose curve; as a rule, active = well fitted curve in the direction sought with a large enough effect; inconclusive = small, poorly fitted or top-dose-only effect, or another doubt; inactive = no such curve, though single readings can be large; an effect the other way counts as inactive or inconclusive.
SMILES,NPSR antag,HPGD inh,IMPase Li inh,ALDH1A1 block,IMPase cell inh,ALOX12 inhib
COc1ccc(-c2cc(C3CC3)nc3sc(C#N)c(N)c23)cc1,0,?,0,?,0,0
COc1ccc(CNC(=O)c2c([S-])n(-c3ccc(C)cc3)c3cccc[n+]23)cc1,0,-,?,?,-,-
CCN1CCCC1CNCc1cccc(OC)c1OCc1ccc(F)cc1 (configuration not stated),0,0,0,0,-,0
O=C(CCCSc1nnnn1-c1cccc2ccccc12)c1ccc(F)cc1,0,0,0,1.4µM,0,0
O=C(NC(=S)Nc1cccc(CO)c1)c1ccc(-c2ccccc2)cc1,0,0,0,13µM,-,?
Brc1ccccc1OCCCN1CCCCCC1,0,-,0,?,-,-
O=S1(=O)c2ccccc2N=NN1Cc1ccc(Cl)cc1,0,28µM,0,2.4µM,0,0
CCOC(=O)C1=C(N)N(c2ccccc2Oc2ccccc2)C(=O)C1,0,0,0,0,0,0
CCOC(Cn1c(SCc2cc(C(C)=O)ccc2OC)nc2ccccc2c1=O)OCC,0,-,-,?,0,0
O=C(CCN1CCOCC1)c1ccccc1,0,0,0,0.32µM,0,0
CCO[C@H]1OC(C(=O)N2CCN(C)CC2)=C[C@@H](c2csc3ccccc23)[C@@H]1CCCO,0,-,0,0,-,-
Cc1noc(C)c1CN1C(=O)NC(Cc2ccccc2)(Cc2ccccc2)C1=O,0,0,0,0,0,0
Fc1ccc(Nc2nc3ccccc3s2)cc1,0,-,0,0,-,-
Cc1cc(NC(=O)c2ccc(F)cc2)ccc1-c1cc2ccccc2oc1=O,-,-,-,-,0,-
CCc1ccccc1Nc1cc(C(=O)NCc2ccccn2)c2ccccc2n1,0,-,0,0,-,-
N=C1C(c2nc3ccccc3s2)=C(O)CN1Cc1ccco1,0,?,0,22µM,0,0
O=C(/C=C/c1ccc(F)cc1)NCc1ccco1,0,25µM,0,0,-,0
COc1cc(NC(=S)N2CCN(C(=O)c3ccco3)CC2)c(OC)cc1Cl,0,31.6µM,0,25.1µM,0,0
Cn1cccc1/C=C1\SC(=S)N(Nc2ccccc2)C1=O,0,-,-,3.55µM,-,-
Cc1cc2nc(SCC(=O)Nc3nonc3C)c3c(c2cc1C)CCCC3,7.94µM,0,6.31µM,0,0,0
CC(C)Nc1nc(Cl)nc(N(C#N)CN2C(=O)c3ccccc3S2(=O)=O)n1,0,-,-,22µM,-,-
N#CC(=C1CCCC1)c1nc(-c2ccccc2)cs1,0,0,0,0,0,0
COc1ccccc1N1CCN(Cc2ccc(Br)o2)CC1,0,0,0,12.6µM,0,0
CC1CCCCC1NC(=O)c1ccc(S(=O)(=O)N2CCCC2)cc1 (configuration not stated),0,0,0,?,0,0
COC(=O)[C@H](C)NC(=O)NCc1ccccc1F,0,0,0,0,0,0
SMILES,NPSR antag,HPGD inh,IMPase Li inh,ALDH1A1 block,IMPase cell inh,ALOX12 inhib
Cn1cnc([N+](=O)[O-])c1Sc1nc2ccccc2[nH]1,0,-,-,20µM,-,-
CCOc1ccc2nc(SCC(=O)c3cccs3)sc2c1,0,5µM,0,13µM,0,0
CCN1CCN(Cc2nc(N)nc(Nc3ccc(C)c(C)c3)n2)CC1,0,0,0,0,0,0
O=C(CSc1ncnc2c1oc1ccccc12)NCc1ccco1,?,8.9µM,11µM,11µM,?,0
OCc1ccnc2c(O)cccc12,0,0,0,0,0,?
CCC(C)/C(C)=N/NC(=O)c1cn(-c2ccccc2)nc1-c1ccccc1 (configuration not stated),0,0,0,6.3µM,-,0
CCOC(=O)c1c(-c2ccc(Cl)cc2)csc1NC(=O)CNCc1ccco1,10µM,-,-,-,-,-
Cn1c(=O)[nH]c(=O)c2c1nc(SCCN1CCCCC1)n2Cc1ccccc1,0,25µM,0,?,0,0
CCOC(=O)Cc1ccc(NS(=O)(=O)c2ccc(SC)cc2)cc1,0,0,0,8.91µM,0,0
CC1CCCC(NC(=O)COC(=O)COc2ccc(Cl)cc2)C1C (configuration not stated),0,0,0,1µM,0,0
Cn1cccc1C(=O)N1CCC[C@@]2(CCN(Cc3ccc(C#N)cc3)C2)C1,-,0,0,?,-,0
CCOc1ccc(OC(=O)c2cccnc2)cc1,0,0,0,0,0,0
CCCCN(C)C(=O)C(Cc1ccccc1)NS(=O)(=O)c1ccc2c(c1)c(=O)n(C)c(=O)n2C (configuration not stated),0,0,0,0,0,0
CC1CCN(C(=O)CNC(=O)c2ccc(Cl)cc2Cl)CC1,0,0,0,0,0,0
COc1cc(C(=O)OCc2cc3ccccc3[nH]c2=O)cc(OC)c1OC,?,0,?,0,0,0
COc1ccc(C(C)=O)cc1COc1ccc(F)cc1,0,-,0,?,-,-
COc1ccc(C(=O)O/N=C2\CCS(=O)(=O)c3sccc32)cc1,0,-,0,0,-,-
CCOC(=O)c1sc(=S)n(-c2ccc(OC)cc2)c1N,0,-,-,-,-,-
CN1N=C(C(C)(C)C)CSC1=Nc1ccccc1,0,-,-,0,-,-
CCOc1ccc(C2NC(=O)c3ccccc3O2)cc1 (configuration not stated),0,0,0,22µM,0,0
O=C(O)/C=C/C(=O)Nc1cccc(C(F)(F)F)c1,0,0,0,20µM,0,0
CCc1cc(=O)oc2cc(C)cc(OCC(C)=O)c12,0,-,-,-,-,-
O=C1c2cccc(OCC(=O)N3CCCc4ccccc43)c2CCN1Cc1ccc(Br)cc1,0,0,0,7.9µM,0,0
S=c1nc(SCc2ccccc2)[nH]c2ccccc12,10µM,-,14µM,0,-,-
O=C(O)CCSc1ccc2ccccc2n1,?,0,14µM,0,?,0
CN(C)c1ccc(CNC(=O)c2ccc(CNc3c(N4CCCCC4)c(=O)c3=O)cc2)cc1,0,22.4µM,0,28.2µM,0,0
COc1cc(/C=C/[N+](=O)[O-])ccc1OCc1cccc(C(=O)O)c1,0,-,0,28.2µM,-,-
O=C1CC(N2CCN(c3cccc(C(F)(F)F)c3)CC2)C(=O)N1c1ccccc1 (configuration not stated),0,0,0,0,0,0
